Growth data for eight compounds are collected here from PubChem BioAssay (NCI).

Among the test systems are HCT-15 colon; HT29 colon; SNB-75 CNS; SNB-19 CNS; U251 CNS; PC-3 prostate; SK-MEL-5 melanoma; UACC-62 melanoma; LOX IMVI melanoma; SK-MEL-28 melanoma; EKVX NSCLC; SN12C renal; UO-31 renal; TK-10 renal; CAKI-1 renal; A498 renal; CCRF-CEM leukemia; MOLT-4 leukemia; ACHN renal.
What all share (experiment): NCI-60 one-dose screen, 48 h (100 = growth as untreated, 0 = no growth, -100 = all killed)
What all share (conditions): 10 µM unless noted

Molecules are shown by their SMILES. The panel holds about 83,000 compounds, 20% with a hit somewhere; the sample as a whole holds those more often.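 Activity criterion: percent growth below 10, measured after cells in 96-well plates were exposed to a single compound concentration for 48 hours.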 A number with no mark means an inactive call. The source made the active and inactive calls.

As for `CN1CCN(CC(=O)Nc2ccc(-c3nc4ccccc4s3)cc2)CC1`, the growth in the test with HCT-15 colon was 52.9%; in the test with HT29 colon, 39.6%; in the test with SNB-75 CNS, 73.1%; in the test with SNB-19 CNS, 89.7%; in the test on U251 CNS, 67.5%; with PC-3 prostate, 83.6%. Further, the growth was 73.7% in the test with SK-MEL-5 melanoma; -35.8% (active) in the test on UACC-62 melanoma; -33.7% (active) with LOX IMVI melanoma; 33.8% with SK-MEL-28 melanoma; 83.7% with EKVX NSCLC; 77.7% with SN12C renal. Moreover, the growth in the test with UO-31 renal is 57.5%; with TK-10 renal, 94.8%; with CAKI-1 renal, 73.5%; in the test on A498 renal it was 59.5%; with CCRF-CEM leukemia, 63.7%; in the test with MOLT-4 leukemia, 78%.

As to `COc1ccc2c(OCc3nnc4ccc(-c5ccccc5)nn34)ccnc2c1`, the growth in the test on HCT-15 colon was 96.9% [2.5 µM]; in the test on HT29 colon, 94.1% [2.5 µM]; in the test on SNB-75 CNS, 93.5% [2.5 µM]; with SNB-19 CNS, 106% [2.5 µM]; in the test on U251 CNS, 110% [2.5 µM]; in the test on PC-3 prostate, 96.9% [2.5 µM]. The growth in the test on SK-MEL-5 melanoma is 91.9% [2.5 µM]; with UACC-62 melanoma, 108% [2.5 µM]; with LOX IMVI melanoma, 2.5% [2.5 µM] (active); with SK-MEL-28 melanoma, 111% [2.5 µM]; in the test on EKVX NSCLC, 104% [2.5 µM]; in the test with SN12C renal it was 104% [2.5 µM]. The growth was 74.6% [2.5 µM] in the test on UO-31 renal; 93.7% [2.5 µM] with TK-10 renal; 74.6% [2.5 µM] with CAKI-1 renal; 89.1% [2.5 µM] with A498 renal; 102% [2.5 µM] in the test with CCRF-CEM leukemia; 72.7% [2.5 µM] with MOLT-4 leukemia.

For the compound `Cn1ncc(Cl)c1-c1cc(C(=O)N[C@H](CN)Cc2cccc(F)c2)sc1Cl`, the growth with HCT-15 colon was 16.9%; in the test with HT29 colon, 0.334% (active); in the test on SNB-75 CNS it was -46.2% (active); with SNB-19 CNS it was 9.05% (active); with U251 CNS it was -45.2% (active); with PC-3 prostate, 9.61% (active). Besides, the growth in the test on SK-MEL-5 melanoma is -96.1% (active); in the test on UACC-62 melanoma, -19.5% (active); in the test on LOX IMVI melanoma, -51.9% (active); with SK-MEL-28 melanoma, -72.7% (active); in the test on EKVX NSCLC it was 38.5%; in the test on SN12C renal it was 29.5%. The growth in the test on UO-31 renal is -10.1% (active); with TK-10 renal, 8.77% (active); with CAKI-1 renal, 11%; in the test with A498 renal, -61.2% (active); in the test on CCRF-CEM leukemia it was 6.1% (active); with MOLT-4 leukemia, -14.5% (active).

With `C=CC(=O)Nc1cc2c(Nc3ccc(F)c(Cl)c3)ncnc2cc1OCCCN1CCOCC1`, the growth in the test on HCT-15 colon was -32% (active); in the test with HT29 colon, -74.9% (active); in the test on SNB-75 CNS it was -15.9% (active); in the test on SNB-19 CNS, 17.4%; in the test on U251 CNS, 21.2%; in the test on PC-3 prostate it was 17.5%. Moreover, the growth in the test on SK-MEL-5 melanoma was 48.7%; in the test with UACC-62 melanoma it was -49.7% (active); in the test on LOX IMVI melanoma, -87% (active); in the test on SK-MEL-28 melanoma, -19% (active); in the test on EKVX NSCLC it was 15.8%; with SN12C renal it was 0.752% (active). Moreover, the growth is -12.8% (active) with UO-31 renal; -6.01% (active) in the test with TK-10 renal; -5.99% (active) with CAKI-1 renal; -29.3% (active) with A498 renal; 4.44% (active) with CCRF-CEM leukemia; -6.89% (active) in the test on MOLT-4 leukemia.

For `O=C(Cc1ccc(/C=C/C(=O)c2ncc[nH]2)cc1)Nc1ccc(S(F)(F)(F)(F)F)cc1`, the growth in the test with HCT-15 colon is 34.2%; in the test with HT29 colon it was -25.7% (active); in the test with SNB-75 CNS, 72.8%; in the test with SNB-19 CNS, 75.9%; with U251 CNS, 37%; in the test with PC-3 prostate it was 58.9%. Besides, the growth was 98.4% with SK-MEL-5 melanoma; 86.7% in the test with UACC-62 melanoma; -59% (active) with LOX IMVI melanoma; 100% in the test on SK-MEL-28 melanoma; 96.9% in the test on EKVX NSCLC; 80.3% in the test with SN12C renal. In addition, the growth in the test with TK-10 renal was 107%; with ACHN renal it was 95.8%; in the test with CAKI-1 renal, 81.7%; in the test on A498 renal, 88.3%; in the test with CCRF-CEM leukemia, 41.9%; in the test on MOLT-4 leukemia, 53.4%.

As for `COc1cc2ncnc(Nc3ccc(O)cc3)c2cc1OC`, the growth is 95.8% in the test on HCT-15 colon; 68.2% in the test with HT29 colon; 64% in the test on SNB-75 CNS; 77.7% in the test on SNB-19 CNS; 83.6% with U251 CNS; 91% in the test with PC-3 prostate. Also, the growth is 98.2% with SK-MEL-5 melanoma; 76.7% in the test with UACC-62 melanoma; 92.2% in the test with LOX IMVI melanoma; 97% with SK-MEL-28 melanoma; 66.3% in the test with EKVX NSCLC; 62.2% in the test with SN12C renal. Also, the growth is 2.22% (active) in the test with TK-10 renal; 31.1% in the test with ACHN renal; 43.4% with CAKI-1 renal; 77.7% in the test on CCRF-CEM leukemia; 75.3% with MOLT-4 leukemia.

Consider `CCN1CCN(Cc2ccc(NC(=O)Nc3nc(-c4cc(OC)c(OC)c(OC)c4)cs3)cc2C(F)(F)F)CC1`, for which the growth was -12.6% (active) with HCT-15 colon; 0.541% (active) with HT29 colon; 24.2% in the test on SNB-75 CNS; 33.7% in the test on SNB-19 CNS; 15.3% in the test on U251 CNS; 6.09% (active) with PC-3 prostate. In addition, the growth was -95.3% (active) with SK-MEL-5 melanoma; -68.4% (active) in the test with UACC-62 melanoma; -82.7% (active) in the test on LOX IMVI melanoma; -51.3% (active) in the test on SK-MEL-28 melanoma; 26.8% with EKVX NSCLC; 28.9% in the test on SN12C renal. For the same compound, the growth was 53.2% with UO-31 renal; 62.4% in the test with TK-10 renal; 55.2% with CAKI-1 renal; 51.6% with A498 renal; 0.288% (active) with CCRF-CEM leukemia; -18.9% (active) in the test with MOLT-4 leukemia.

As for `Brc1ccc([I+]c2ccc(Br)cc2)cc1`, the growth is 49.3% in the test with HCT-15 colon; 5.37% (active) with HT29 colon; -82.2% (active) in the test with SNB-75 CNS; -92.4% (active) in the test with SNB-19 CNS; -85% (active) with U251 CNS; 24.7% in the test with PC-3 prostate. The growth was -82.9% (active) in the test on SK-MEL-5 melanoma; 27% in the test on UACC-62 melanoma; 20.4% in the test on LOX IMVI melanoma; -14.6% (active) with SK-MEL-28 melanoma; 19.3% in the test with EKVX NSCLC; -26.9% (active) in the test with SN12C renal. For the same compound, the growth with UO-31 renal was 51.2%; in the test with TK-10 renal, -18% (active); with CAKI-1 renal, 51.2%; in the test on A498 renal, 71.6%; with CCRF-CEM leukemia it was 20.3%; in the test on MOLT-4 leukemia, 19.9%.
